High-throughput results (PubChem BioAssay)
WT yeast gro inh: growth inhibition of WT yeast, mitochondrial fusion screen. mitochondrial fusion phenotypic screen, WT strain. inhibition, % at 10 µM. 190,000 compounds, 2.1% hits. AID 1362; in the data active = inhibition above about 58%; tested in S. cerevisiae
Cl transport mod: modulators of human KCC2 chloride dependent transport; B-score of Tl+ flux slope (higher = more flux/activation; lower = inhibition) at 10 µM; Q9H2X9; 190,000 compounds, 2.2% hits; KCC2 cells, thallium flux FluoZin-2 fluorescence;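 active = thallium flux slope and its plate-corrected score both differing from the plate sample mean at a set confidence after two filtering rounds, in either direction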;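 also: slope of fluorescence scaled to starting intensity during 10 to 20 s after thallium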
Calpain2 inh: inhibitors of pig calpain II. purified calpain II, fluorogenic peptide substrate, 30 min. inhibition, % at 16 µM. 220,000 compounds, 0.37% hits;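 active = inhibition above about 50%, limit read from the data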
ROMK mod: human ROMK K+ channel modulation, primary screen; Tet-inducible ROMK, thallium flux fluorescence; actives lie on both sides; 130,000 compounds, 2% hits; B-score at 10 µM; P48048;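 active = signal ratio slope over the read window, or its plate-corrected B-score, at least 3 SD from the plate mean, either direction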;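 also: B-score of the F/F0 ratio slope over 7 to 12 s after thallium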
L major viab: reduces viability of Leishmania major promastigotes; resazurin fluorescence viability; inhibition, % at 10 µM; 200,000 compounds, 9% hits; AID 1063; in the data active = inhibition above about 50%;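 also: promastigotes grown with compound for 44 hours at 28 °C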
* hit, by the source's call. Most compounds without a hit are left out; they make up all but 12% or so of the library.

O=C1/C(=C/c2ccccc2)SC(=S)N1C1CCS(=O)(=O)C1 (stereo not drawn) was read as Cl transport mod 0.12 and Calpain2 inh -21.
O=C(O)c1nnn(-c2cc(C(F)(F)F)cc(C(F)(F)F)c2)c1-c1ccccc1 was read as Cl transport mod -0.54 and Calpain2 inh 30.
O=C(Nc1ccccc1)OC1CCC2CC1CCC2OC(=O)Nc1ccccc1 (stereo not drawn) was read as WT yeast gro inh 67*, Cl transport mod 0.56, Calpain2 inh 12, ROMK mod 0.062 and L major viab 41.
Cc1ccccc1N(CC(=O)Nc1ccccc1C(=O)NCc1ccco1)S(=O)(=O)c1ccccc1 was read as WT yeast gro inh -21, Cl transport mod 0.21, Calpain2 inh -9, ROMK mod 0.33 and L major viab 11.
Cc1ccc(NC(=O)/C=C/c2ccc([N+](=O)[O-])s2)cc1 was read as WT yeast gro inh -7, Cl transport mod 0.00022, Calpain2 inh 8 and L major viab 97*.
O=C(COc1ccc(S(=O)(=O)NC2CCCCC2)cc1Cl)N1CCN(c2ccccc2)CC1 was read as WT yeast gro inh 23, Calpain2 inh -35, ROMK mod 0.46 and L major viab 98*.
Screening O=C(C1CCCN(Cc2ccc3c(c2)OCO3)C1)N1CCCC1 (stereo not drawn) returned WT yeast gro inh -16, Calpain2 inh -15 and L major viab 46.
For c1csc(COc2ccccc2CNC2CCCCC2)c1 the results were WT yeast gro inh 10, Cl transport mod 0.7, Calpain2 inh 16 and L major viab 81*.
For CCOC(=O)C1CCN(C(=O)C23CC4CC(CC(C4)C2)C3)CC1 the results were WT yeast gro inh 4, Cl transport mod 1.3, Calpain2 inh 0 and L major viab 104*.
Screening CCCC[C@@H]1CNC(=S)N1CCc1cccc(F)c1 returned WT yeast gro inh 65*, Cl transport mod -0.07, Calpain2 inh -12 and L major viab 1.
Screening CCOc1ccc2cc(C#N)c(SCC(=O)N3CCCC3)nc2c1 returned Cl transport mod -0.99 and L major viab 25.
Screening CCN(CC)CCN(CC)Cc1ccccc1Br returned WT yeast gro inh 2, Cl transport mod -1.5, Calpain2 inh -18 and L major viab 96*.
Screening COc1ccc(C(=O)CSc2nc(N)nc(SC)c2C#N)cc1 returned WT yeast gro inh 3, Cl transport mod 0.026, Calpain2 inh 46, ROMK mod 0.8 and L major viab -1.
Screening C=CCc1cccc(C2Nc3ccccc3C(=O)N2O)c1O (stereo not drawn) returned WT yeast gro inh 8, Cl transport mod 13*, Calpain2 inh 4 and L major viab -8.
`COCC(C)n1c(SCC(=O)NC(=O)Nc2ccc3c(c2)OCCO3)nc2ccccc2c1=O` (stereo not drawn) gave WT yeast gro inh 16, Calpain2 inh -33, ROMK mod 0.089 and L major viab 85*.
Screening O=C(Nc1nnc(-c2ccccc2SCc2ccccc2F)s1)Nc1ccccc1F returned WT yeast gro inh 38, Cl transport mod 0.68, Calpain2 inh 51*, ROMK mod 0.52 and L major viab -3.
CCCCC(CC)C(=O)Oc1ccc(O)c(C(C)(C)C)c1 (stereo not drawn) was read as WT yeast gro inh 91*, Cl transport mod 0.52, Calpain2 inh 47, ROMK mod 0.51 and L major viab 37.
Screening Cc1ccc(-c2cc(C(F)F)nc(N3CCC(C)CC3)n2)cc1 returned WT yeast gro inh 17, Cl transport mod 0.0084, Calpain2 inh -15 and L major viab 2.
Screening O=c1/c(=C\c2cc([N+](=O)[O-])cc([N+](=O)[O-])c2O)sc2nc3ccccc3n12 returned WT yeast gro inh -1, Cl transport mod -3.3*, Calpain2 inh 19, ROMK mod -2 and L major viab -8.
For COc1cc2cc(CN(Cc3cccs3)C(=S)Nc3cccc(C)c3)c(=O)[nH]c2cc1OC the results were WT yeast gro inh -1, Cl transport mod -0.45, Calpain2 inh -45, ROMK mod 0.28 and L major viab 88*.
For CC(C)CNC(=O)c1cccc(NC(=O)c2ccco2)c1 the results were WT yeast gro inh 1, Calpain2 inh 31, ROMK mod -0.77 and L major viab 79*.
For CC(CNS(=O)(=O)c1ccccc1)(c1ccccc1)N1CCCCC1 (stereo not drawn) the results were Cl transport mod -0.98 and Calpain2 inh -10.
`O=C(CC(NC(=O)c1ccccc1Cl)c1ccccc1)Nc1ccc2c(c1)OCO2` (stereo not drawn) gave WT yeast gro inh 18, Cl transport mod -0.15, Calpain2 inh -33, ROMK mod -0.93 and L major viab 100*.
Screening COc1ccc(NC(=O)CSc2nnc(C3CC3)n2N)cc1 returned WT yeast gro inh 3, Calpain2 inh 14 and L major viab -4.
`BrC(/C=C\c1ccccc1)=N/Nc1nc(N2CCOCC2)nc(N2CCOCC2)n1` gave WT yeast gro inh 6, Cl transport mod -1.6, Calpain2 inh -13, ROMK mod 0.19 and L major viab 14.
For CC(=O)c1cccc(NC(=O)C(Sc2ncnc3ccccc23)c2ccccc2)c1 (stereo not drawn) the results were WT yeast gro inh -4, Cl transport mod -0.014, Calpain2 inh -18 and L major viab 19.
`O=C(CN1C(=O)C2C3CC(C(Br)C3Br)C2C1=O)Nc1ccc(C(=O)O)cc1` (stereo not drawn) gave Cl transport mod 0.04 and Calpain2 inh -18.
For O=C(NCc1ccccc1F)c1ccc(S(=O)(=O)Nc2cccc(C(F)(F)F)c2)cc1 the results were WT yeast gro inh -21, Cl transport mod 2.1, Calpain2 inh -16, ROMK mod -0.47 and L major viab -1.
`O=C(CN1CCCC1)NCC12CC3CC(CC(C3)C1)C2` gave WT yeast gro inh -3, Cl transport mod 0.041, Calpain2 inh 7 and L major viab -2.
Screening CN(C)CCCn1c(NCc2ccc3c(c2)OCO3)nc2ccccc21 returned WT yeast gro inh -7, Calpain2 inh 7, ROMK mod 0.051 and L major viab 66*.
For O=C(c1cccs1)C1CCCN(Cc2nc(Cc3ccccc3F)no2)C1 (stereo not drawn) the results were WT yeast gro inh -2, Cl transport mod -1.9, Calpain2 inh 33, ROMK mod -0.56 and L major viab 78*.
For FC(F)(F)c1cccc(Cc2noc(CN3C[C@@H]4CCC[C@H]3C4)n2)c1 the results were WT yeast gro inh -4, Calpain2 inh 28, ROMK mod 0.38 and L major viab 25.
`COCCn1c(-c2ccc(Cl)cc2)cnc1SCC(=O)NCc1cccs1` gave WT yeast gro inh 2, Cl transport mod -0.91, Calpain2 inh 1, ROMK mod 0.63 and L major viab 4.
`CCn1c(NCc2ccc3c(c2)OCO3)nc2ccccc21` gave WT yeast gro inh 11, Cl transport mod 0.045, Calpain2 inh 13 and L major viab 78*.
